Test results: ChEMBL document CHEMBL3433997, “St. Jude Leishmania screening dataset” (2016)

Experiments:
Assay type in all cases: functional
[1] = target: Solute carrier family 2, facilitated glucose transporter member 1 (Homo sapiens) (UniProt P11166); experiment: ST_JUDE_LEISH: Cytotoxicity at 2uM final concentration against transgenic Leishmania Mexicana promastigotes LmGLUT1 that are glucose transport deficient and complemented with the human glucose transporter GLUT1. Activity is measured by DNA content using SYBR green in vitro
[2] = target: Hexose transporter 1 (Plasmodium falciparum) (UniProt O97467); experiment: ST_JUDE_LEISH: Cytotoxicity at 2uM final concentration against transgenic Leishmania Mexicana promastigotes LmPfHT that are glucose transport deficient and complemented with the Plasmodium falciparum hexose transporter. Activity is measured by DNA content using SYBR green in vitro
[3] = target: Glucose transporter (Leishmania mexicana) (UniProt O61059); experiment: ST_JUDE_LEISH: Cytotoxicity at 2uM final concentration against transgenic Leishmania Mexicana promastigotes LmGT2 that are glucose transport deficient and complemented with the L. Mexicana glucose transporter 2. Activity is measured by DNA content using SYBR green in vitro

Chain of Solute carrier family 2, facilitated glucose transporter member 1 (Homo sapiens) (P11166 whole entry): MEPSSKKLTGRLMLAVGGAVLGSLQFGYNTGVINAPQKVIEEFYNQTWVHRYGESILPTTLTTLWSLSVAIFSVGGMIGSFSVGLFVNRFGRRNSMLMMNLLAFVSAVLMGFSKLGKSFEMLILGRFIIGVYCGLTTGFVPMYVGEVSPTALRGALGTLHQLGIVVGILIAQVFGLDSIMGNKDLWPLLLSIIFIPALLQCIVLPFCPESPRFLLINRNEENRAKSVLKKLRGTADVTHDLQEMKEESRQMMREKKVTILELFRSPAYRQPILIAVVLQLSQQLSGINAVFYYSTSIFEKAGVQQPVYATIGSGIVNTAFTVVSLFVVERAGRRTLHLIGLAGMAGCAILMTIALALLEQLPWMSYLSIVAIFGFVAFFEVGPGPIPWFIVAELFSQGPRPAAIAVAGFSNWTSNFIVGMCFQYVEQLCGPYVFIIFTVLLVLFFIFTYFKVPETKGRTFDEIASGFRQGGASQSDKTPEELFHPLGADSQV

Row | Compound | inhibition [1] [%] | inhibition [2] [%] | inhibition [3] [%]
1 | COc1ccc(NC(=O)c2ccc(Br)c(C)c2)cc1N1CCN(CCCc2c[nH]c3ccccc23)CC1 | -0.69 | -0.68 | -0.4
2 | NC(=O)c1ccsc1NC(=O)CNC(c1ccc(F)cc1)c1cccs1 (configuration not stated) | 2.48 | 2.01 | 2.8
3 | O=c1cc(NCCCNCc2cc(Cl)cc(Cl)c2OCc2ccccc2)[nH]c2ccccc12 | 5.54 | 2.83 | 4.41
4 | COc1ccc(CN(C)CCOc2ccc(NC(=O)c3cccc4c(=O)cc(-c5ccccc5)[nH]c34)cc2)cc1OC | 0.9 | 0.96 | 1.24
5 | CNC(=O)c1cnc(Nc2ccc(N3CCN(C)CC3)c(C)c2)nc1NC | -0.78 | -3.69 | 3.79
6 | CN1CCN(c2ccc(-c3cccc(NC(=O)c4ccc5ccccc5c4)c3)nn2)CC1 | 14 | 10.9 | 7.19
7 | CCCc1cn2c3c(cc(C(=O)N[C@@H](Cc4ccccc4)[C@H](O)CNC4CCOCC4)cc13)N(CC)S(=O)(=O)CC2 | 1.86 | 2.35 | 1.03
8 | CCCCOc1cc(OC)c2ccccc2c1CCNCCCCNCCc1c(OCCCC)cc(OC)c2ccccc12 | 105 | 106 | 104
9 | CC(C)c1cccc(C(NC(=O)[C@H]2Cc3ccccc3CN2C(=O)c2cccc(N3CCOCC3)c2)C2CCCC2)c1 (some centres not stated) | 1 | 0.21 | 0.64
10 | N#Cc1cc(N(CCCOc2cccc(OC(F)(F)F)c2)Cc2ccccc2C(F)(F)F)ccc1C(F)(F)F | -0.77 | -0.39 | 0.94
11 | COc1ccc(C(=O)N2CCN(c3ccc([N+](=O)[O-])c(NC4CC4)c3)CC2)cc1Br | 14.4 | 14.1 | 12.6
12 | Cc1cccc2nc(-c3cccc(-c4ccc(NC(=O)c5cccnc5)cc4)c3)[nH]c12 | 3.18 | 4.09 | 2.31
13 | CCOC(=O)CCc1cc(F)c(F)c(OC[C@H](O)CNC(C)(C)C(O)c2ccc3ccccc3c2)c1 (some centres not stated) | 0.06 | 0.61 | 0.21
14 | COc1cc2nc(NCC3CCCO3)n3nc(-c4ccccc4)nc3c2cc1OC (configuration not stated) | 8.44 | 6.19 | 2.53
15 | COc1ccccc1CCNc1nc(C)cc(N[C@@H](CC(C)C)C(=O)NCCc2ccccc2)n1 | 2.53 | 5.72 | 2.57
16 | FC(F)(F)c1cccc(CNCC2CCN(Cc3ccc4c(c3)OCO4)CC2)c1 | 9.53 | 12.1 | 12.3
17 | Cc1cc(N[C@@H](CC(C)C)C(=O)NCCc2ccccc2)nc(NCC2CCCCC2)n1 | 6.58 | 6.23 | 3.37
18 | O=C(C=Cc1ccc(-c2nc3ccccc3[nH]2)cc1)NC1CCN(Cc2ccccc2)CC1 | -1.19 | 1.99 | 5.3
19 | CCN1CCN(CC(O)CNC(=O)Nc2ccc(Cl)cc2)CC1 (configuration not stated) | 8.67 | 8.82 | 6.63
20 | COc1cc(C(=O)N2CCOC(CCN3CCC(Cc4ccc(F)cc4)CC3)(c3ccc(Cl)c(Cl)c3)C2)cc(OC)c1OC (configuration not stated) | 5.79 | 7.29 | 2.49
21 | CCN(CC)CCN(Cc1ccc(-c2ccc(C(F)(F)F)cc2)cc1)C(=O)Cn1c(CCc2cccc(C#N)c2)nc(=O)c2ccccc21 | 2.68 | 1.83 | 2.44
22 | O=C(NC1CC1)c1cnc(N2CCN(Cc3c(F)cccc3Cl)CC2)c(Cl)c1 | 12 | 1.02 | -3.18
23 | CC(=O)N[C@H](C(=O)Nc1ccc(-c2cccc(-c3nc4cccc(C)c4[nH]3)c2)cc1)C(C)C | 1.35 | 3.2 | 2.45

Row | Compound | inhibition [1] [%] | inhibition [2] [%] | inhibition [3] [%]
24 | Cc1ccc([N+](=O)[O-])cc1NC(=O)N(CC(O)c1ccccc1)C1CCCCC1 (configuration not stated) | 1.93 | 2.61 | 2.38
25 | CC(C)(C)c1nn(-c2ccccc2)c2[nH]c(=O)c(CNC3CCCCC3)cc12 | 1.69 | 1.5 | 2.72
26 | COc1ccc(CN2CCC(CNC(C)c3cccc4ccccc34)CC2)cc1 (configuration not stated) | 7.32 | 12.7 | 5.96
27 | COc1ccc(O)c(C(=O)c2cc(C#N)c(=O)n(-c3ccc(Oc4ccccc4)cc3)c2)c1 | 10.2 | 8.65 | 9.41
28 | O=C(CC1NC(=O)c2ccccc21)Nc1ccc(-c2ccc(-c3nc4cc(C(F)(F)F)ccc4[nH]3)cc2)cc1 (configuration not stated) | 4.68 | 3.05 | 5.45
29 | O=C1CCCN1CCCNCc1ccc(-c2cccc(-c3nc4ccccc4[nH]3)c2)cc1 | 4.17 | 3.74 | 4.94
30 | Cc1cc(N(C)C)nc(Nc2ccc(NC(=O)COc3ccccc3)cc2)n1 | 2.72 | 7.92 | -2.15
31 | Cc1cccc(NC(=O)NC2CCN(CCCCCNC(=O)/C=C/c3ccc(Cl)c(Cl)c3)CC2)c1 | 4.31 | 3.83 | 3.5
32 | Oc1c(Cl)cc(-c2ccccc2)cc1CNC1CCCCC1 | 2.63 | 1.84 | 0.52
33 | COc1ccc2nccc([C@@H](O)CN3CCC(NCC(=O)Nc4cc(F)cc(F)c4)CC3)c2n1 | 37.8 | 47.2 | 58.1
34 | CCOc1ccc(C(=O)N2CCOC(CCN3CCC4(CCc5ccccc54)CC3)(c3ccc(Cl)c(Cl)c3)C2)cc1 (configuration not stated) | 5.41 | 5.56 | 5.12
35 | CO/C(=C\C=C\c1cc2cc(Cl)c(Cl)cc2[nH]1)C(=O)NCCCN1CCN(c2cccc(OCC(=O)Nc3ccccc3)c2)CC1 | 8.53 | 8.92 | 5.76
36 | C=CCOc1ccccc1CNCC(O)c1cc(Br)cs1 (configuration not stated) | 1.55 | 2.37 | 2.43
37 | Cc1ccc(-c2nc3ccccc3o2)cc1NCc1cc(Cc2ccccc2)ccc1O | -0.71 | -0.23 | -0.6
38 | O=C(/C=C/c1cccs1)NCC(NCCCNc1cc(=O)c2ccccc2[nH]1)c1cc(Br)cc(Br)c1 (configuration not stated) | 4.13 | 3.76 | 4.57
39 | O=C(CCN1CCCCC1)Nc1ccc(Nc2nccc(NCC(O)c3ccccc3)n2)cc1 (configuration not stated) | -1.33 | -1.09 | -2.39
40 | c1cc(CNCCc2ccncc2)cc(-c2csc(-c3nc4ccccc4[nH]3)c2)c1 | 0.51 | -1.59 | 1.05
41 | CS(=O)(=O)NCCCNCc1cccc(-c2ccc(-c3nc4cc(C(F)(F)F)ccc4[nH]3)s2)c1 | 1.55 | 2.21 | 1.74
42 | CC(C)(C)c1cc(C(=O)N2CCN(c3ncccc3C(F)(F)F)CC2)n(Cc2ccccc2)n1 | 5.66 | 6.48 | 4.37
43 | COc1c(C=NNc2nc(=Nc3ccccc3)[nH]c(=Nc3ccccc3)[nH]2)ccc(Br)c1O | 11.3 | 11.7 | 9.27
44 | CCn1c(C(C)C)cc2c3c(N)nc(N)nc3ccc21 | 50.6 | 61.1 | 42
45 | Cc1occc1C(=O)Nc1nc(-c2ccccn2)nc2ccsc12 | 78.6 | 73.2 | 70
46 | CN(C)CCNc1cc(-c2cccnc2)nc(-c2ccncc2)n1 | -1.31 | -1.16 | -1.09

Row | Compound | inhibition [1] [%] | inhibition [2] [%] | inhibition [3] [%]
47 | O=C1COc2ccc(CNC3CCC(O)(CCc4ccnc5cc6c(cc45)OCCO6)CC3)nc2N1 (configuration not stated) | 3.59 | 3.14 | 2.8
48 | CCN(CC)CCN(Cc1ccc(-c2ccc(C(F)(F)F)cc2)cc1)C(=O)Cn1c(CCc2cccc(F)c2F)nc(=O)c2ccc(C)cc21 | 0.88 | 1.15 | 0.22
49 | O=C(Cc1ccc(-c2ccccc2)cc1)N[C@H]1CCN(Cc2ccc(OCCCN3CCCCC3)cc2)C1 | 18.6 | 17.2 | 8.12
50 | COc1ccc(NC(=O)[C@H](Cc2ccccc2)Nc2cc(C)nc(NCCc3cccnc3)n2)cc1 | -0.56 | 1.12 | 1.34
51 | COc1ccc(CCNCc2cc3c(C(C)(C)C)nn(-c4ccc(Cl)cc4)c3[nH]c2=O)cc1OC | -2.79 | -2.78 | -5.42
52 | CN1CCN(CCCN(Cc2cccc(-c3cccc(CNCc4ccc5c(c4)OCO5)c3)c2)C(=O)CCC2CCCC2)CC1 | 16.7 | 12.2 | 10.4
53 | COc1ccc(Nc2nc(NN=Cc3cc(Br)c(O)cc3O)nc(Nc3ccc([N+](=O)[O-])cc3)n2)cc1 | 0.58 | 0.96 | 1.09
54 | Cn1cncc1-c1ccc2ncnc(Nc3ccc(OCc4ccccc4)cc3)c2c1 | 0.55 | 1.48 | 0.29
55 | CNCCNCc1cccc(-c2ccc(-c3nc4ccccc4[nH]3)s2)c1 | 1.51 | 1.53 | 5.06
56 | CN(c1ccc2c(c1)nc(Nc1cc(C(C)(C)C)on1)n2C)c1ccnc(Nc2ccc(CS(C)(=O)=O)cc2)n1 | -1.02 | 0.41 | -1.74
57 | Clc1ccc(OCCC2CCN(CCCCCCCN3CCC(CCOc4ccc(Cl)c(Cl)c4)CC3)CC2)cc1Cl | 9.59 | 11.4 | 3.47
58 | Cc1cc(OCC2CCN(c3ccc(C(=O)NC4CC4)cn3)CC2)ccc1F | 0.67 | 1.45 | -6.22
59 | CS(=O)(=O)c1cccc(-c2cnc(N)c3cc(-c4ccc(F)cc4)ccc23)c1 | 2.85 | 1.64 | 1.35
60 | O=C(Nc1cccc(-c2ccc(-c3nc4cc(C(F)(F)F)ccc4[nH]3)cc2)c1)c1c[nH]cn1 | 5.73 | 5.19 | 0.52
61 | CN(c1ccc(NC(=O)Nc2cc(C(C)(C)C)on2)cc1)c1ccnc(NCCOC(=O)Nc2cc(C(C)(C)C)on2)n1 | 10.6 | 7.48 | 11.5
62 | CNC(=O)c1ccccc1Nc1cc(Nc2cc(OC)ccn2)ncc1Cl | 5.77 | 7.66 | 6.6
63 | COc1cc([N+](=O)[O-])ccc1NC(=O)c1cc(Cl)ccc1O | 7.76 | 6.83 | 7.02
64 | COc1ccc(NC(=O)/C=C/c2ccccc2Cl)cc1OCCN1CCN(c2ccncc2)CC1 | 1.29 | -0.96 | -1.49
65 | Cc1ccc(O)c(-c2cc(C(=O)Nc3ccc(S(=O)(=O)N4CCCC(C)C4)cc3)[nH]n2)c1 (configuration not stated) | -0.03 | -0.51 | 0.63
66 | CCCc1cc(Cc2cnc(N)nc2N)c2cccnc2c1OC | 6.44 | 4.01 | 4.33
67 | CCN(CC)CCCN(C(=O)Nc1ccc(C#N)cc1)c1nc(-c2ccc(F)cc2)cs1 | -0.54 | 2.42 | -0.41
68 | COc1ccc(OC)c2c1CC1NCC2c2c(OC)ccc(OC)c21 (configuration not stated) | 2.86 | 2.69 | 0.54
69 | Cc1ccc(Nc2nccc(Nc3ccc4c(C)n[nH]c4c3)n2)cc1F | 3.22 | 4.19 | 1.7
